{"source": "PubChem BioAssay (Tox21)", "note": "Results filed as inconclusive are left out. Where a call stands in place of a potency, no number is given. The source made the active and inactive calls. Calls follow the shape of the dose curve; as a rule, active = well fitted activation curve with a large enough effect in the signal ratio in the repeat runs (not every such curve was filed as active); inconclusive = weak or mixed curves; inactive = flat fitted curve, though single readings scatter; the % refers to the signal ratio."}
{"experiment": "p53 small molecule agonists, cell-based qHTS assay (AID 1963582)", "details": "HCT-116 p53RE-bla reporter, beta-lactamase FRET ratio, 16 h; series mostly up to 66 µM", "text": "National Center for Advancing Translational Sciences [NCATS]\nDivision of Preclinical Innovation [DPI]\nU.S. Environmental Protection Agency [EPA]\nNational Institutes of Environmental Health Sciences [NIEHS]\nNational Toxicology Program [NTP]\nU.S. Food and Drug Administration [FDA]\np53, a tumor suppressor protein, is activated following cellular insult, including DNA damage and other cellular stresses. The activation of p53 regulates cell fate by inducing DNA repair, cell cycle arrest, apoptosis, or cellular senescence. The activation of p53, therefore, is a good indicator of DNA damage and other cellular stresses. […] The activation of the reporter gene under culture conditions can be detected by fluorescence intensity. This cell line was used to screen the Tox21 10K compound library in a 1536-well plate format and to identify agonists that activate the p53 signaling pathway.\nTox21 Assay Protocol Summary:\nThe p53RE-bla cells were dispensed at 4,000 cells/5 ul/well in 1536-well black wall/clear bottom plates using a Multidrop dispenser. After the assay plates were incubated at a 37 C/5% CO2 incubator for 5 hours, 23 nL of compounds dissolved in DMSO, positive controls or DMSO only was transferred to the assay plate by a pin tool. The plates were incubated at 37 C for 16 hours. After 1 uL of LiveBLAzerTM B/G FRET substrate was added using a Flying Reagent Dispenser, the plates were incubated at room temperature for 2 hours, and fluorescence intensity was measured by an Envision plate reader."}
{"smiles": "CCOCCOCCOCCO", "Potency": "inactive"}
{"smiles": "CC1=C(C=O)C(C)(C)CC=C1", "Potency": "inactive"}
{"smiles": "Cc1ncc(CSSCc2cnc(C)c(O)c2CO)c(CO)c1O", "Potency": "inactive"}
{"smiles": "CCCCCCCCCC/C=C/C#N", "Potency": "inactive"}
{"smiles": "CC1CNCC(C)O1", "note": "(stereo not given)", "Potency": "inactive"}
{"smiles": "CCCCCCCCCCCCCCCC", "Potency": "inactive"}
{"smiles": "CC(=O)O[C@H](CC(=O)[O-])C[N+](C)(C)C", "Potency": "inactive"}
{"smiles": "CC(O)Cn1cnc2c1c(=O)n(C)c(=O)n2C", "note": "(stereo not given)", "Potency": "inactive"}
{"smiles": "COCCCC/C(=N\\OCCN)c1ccc(C(F)(F)F)cc1", "Potency": "inactive"}
{"smiles": "CCCCC/C=C/C=C/C=O", "Potency": "inactive"}
{"smiles": "COC(=O)Nc1ccc(Cl)c(Cl)c1", "Potency": "inactive"}
{"smiles": "C[Si](C)O[Si](C)C", "Potency": "inactive"}
{"smiles": "O=C1CCCCCCCCCCCCCCCO1", "Potency": "inactive"}
{"smiles": "CCc1c(Br)c(Br)c(Br)c(Br)c1Br", "Potency": "inactive"}
{"smiles": "CCCC=O", "Potency": "inactive"}
{"smiles": "COC(=O)c1sccc1S(N)(=O)=O", "Potency": "inactive"}
{"smiles": "CO[C@@H]1[C@@H](O[C@@H]2O[C@H](C)[C@@H](O[C@H]3C[C@@](C)(O)[C@@H](O)[C@H](C)O3)[C@H](N(C)C)[C@H]2O)[C@@H](CC=O)C[C@@H](C)[C@@H](O[C@@H]2CC[C@H](N(C)C)[C@@H](C)O2)/C=C/C=C/C[C@@H](C)OC(=O)C[C@H]1OC(C)=O", "Potency": "inactive"}
{"smiles": "CC(O)C(CO)C(C)O", "note": "(stereo not given)", "Potency": "inactive"}
{"smiles": "CCSC(=O)N(CC(C)C)CC(C)C", "Potency": "inactive"}
{"smiles": "CC(=O)O[C@@H]1CC2C3CCc4cc(OC(=O)c5ccccc5)ccc4C3CCC2(C)[C@H]1OC(C)=O", "note": "(stereo not given in full)", "Potency": "inactive"}
{"smiles": "ON(Cc1ccccc1)Cc1ccccc1", "Potency": "inactive"}
{"smiles": "CCC(C)(C)C1CCCCC1OC(C)=O", "note": "(stereo not given)", "Potency": "inactive"}
{"smiles": "CCCOC(C(=O)OC1CCN(C)CC1)(c1ccccc1)c1ccccc1", "Potency": "inactive"}
{"smiles": "CCCCC(=O)N(C)C", "Potency": "inactive"}
{"smiles": "COc1ccc(N=[N+]([O-])c2ccc(OC)cc2)cc1", "Potency": "inactive"}
{"smiles": "OCC(O)CN1CCN(c2ccccc2)CC1", "note": "(stereo not given)", "Potency": "inactive"}
{"smiles": "O=C(Cl)c1ccccc1[N+](=O)[O-]", "Potency": "inactive"}
{"smiles": "Fc1c(F)c(F)c(Br)c(F)c1F", "Potency": "inactive"}
{"smiles": "CCC/C=C/CO", "Potency": "inactive"}
{"smiles": "CC(C)(C)NC(N)=O", "Potency": "inactive"}
{"smiles": "CCOc1ncc(F)c(=O)[nH]1", "Potency": "inactive"}
{"smiles": "FC(F)(F)C(Cl)(Cl)Cl", "Potency": "inactive"}
{"smiles": "CC/C=C\\CCOC(=O)C(C)C", "Potency": "inactive"}
{"smiles": "CCCCCCCC(=O)[O-].CCCCCCCC(=O)[O-].[Zn+2]", "Potency": "inactive"}
{"smiles": "O=c1[nH]c2ccccc2c(=O)n1CCCl", "Potency": "inactive"}
{"smiles": "CC1=CC[C@@]23C[C@@H]1C(C)(C)[C@@H]2CC[C@H]3C", "Potency": "inactive"}
{"smiles": "O=C(O)[C@@H](O)[C@H](O)[C@H](O)[C@@H](O)C(=O)O", "Potency": "inactive"}
{"smiles": "O=C(O)c1cccc(Cl)c1Cl", "Potency": "inactive"}
{"smiles": "CCC(C)NC(N)=O", "note": "(stereo not given)", "Potency": "inactive"}
{"smiles": "CC(=O)C(C)O", "note": "(stereo not given)", "Potency": "inactive"}
